Measured values published in PubChem BioAssay (Tox21).
Several values for one entry are separate records, joined by “and”; a condition that tells them apart may be missing. Identical values can stand only once. Records with an inconclusive call do not appear. Where a call stands in place of a potency, no number is given. Activity calls are given as the source filed them. Unless noted, calls follow the shape of the full dose curve.

system: not listed separately; assay: Nuclear factor erythroid 2-related factor 2/antioxidant responsive element (Nrf2/ARE) small molecule agonists: luciferase reporter gene qHTS assay in human keratinocytes (AID 1919969); settings: KeratinoSens HaCaT ARE-luciferase, luminescence, 24 h; series mostly up to 92.4 µM; also: nearly all actives have a fitted effect of over 35% in size; also: potency is read from the fitted curve at half-maximal effect

Row | Compound | Potency
1 | O=C(N[C@H](c1ccccc1)[C@@H]1CN2CCC1CC2)c1c(Cl)ccc(C(F)(F)F)c1Cl | inactive
2 | O=[N+]([O-])c1cc(C(F)(F)F)cc([N+](=O)[O-])c1Cl | inactive
3 | c1cc(OCC2CO2)ccc1Cc1ccc(OCC2CO2)cc1 (centres undefined) | 27.4 µM (active) and 27.3 µM (active)
4 | Cc1cc(C2CC2)nc(Nc2ccccc2)n1 | 68.6 µM (active)
5 | NNC(N)=O | inactive
6 | CN1CCc2cc3c(cc2C1O)OCO3 (centres undefined) | 54.8 µM (active)
7 | Fc1ccc(Oc2ccnc3cc(Cl)cc(Cl)c23)cc1 | 24.3 µM (active)
8 | O=C1C(I)=CC(=C(c2cc(I)c(O)c(I)c2)c2ccccc2C(=O)O)C=C1I | inactive
9 | O=NN1CCNCC1 | 76.1 µM (active)
10 | Oc1ccc([C@H]2CNCc3c2ccc(O)c3O)cc1O | inactive
11 | CCC1(CC)C(=O)N=C(O)NC1=O | inactive
12 | CCCCN(CCCC)C(=S)S | 68.6 µM (active)
13 | NS(=O)(=O)C(F)(F)C(F)(F)C(F)(F)C(F)(F)C(F)(F)C(F)(F)C(F)(F)C(F)(F)F | 68.6 µM (active)
14 | CSC(=O)c1c(C(F)F)nc(C(F)(F)F)c(C(=O)SC)c1CC(C)C | 24.2 µM (active)
15 | CCOP(=S)(Oc1ccc([N+](=O)[O-])cc1)c1ccccc1 (centres undefined) | inactive
16 | OC(c1ccc(Cl)cc1)(c1ccc(Cl)cc1)C(Cl)(Cl)Cl | inactive
17 | CC(C)(c1ccccc1)c1ccc(O)cc1 | inactive
18 | O=C1NCN(c2ccccc2)C12CCN(CCCOc1ccc(F)cc1)CC2 | inactive
19 | Brc1ccc(Oc2ccc(Br)cc2Br)c(Br)c1 | 6.12 µM (active)
20 | CCOC(=O)CCN(SN(C)C(=O)Oc1cccc2c1OC(C)(C)C2)C(C)C | 61.1 µM (active)

molecular target: Gonadotropin-releasing hormone receptor (Homo sapiens) (UniProt P30968); assay: Human gonadotropin-releasing hormone receptor (GnRHR) small molecule agonists, calcium flux assay in GnRHR-HEK293 cells (AID 1920063); settings: calcium flux fluorescence, agonist mode; series mostly up to 57.6 µM; also: nearly all actives have a fitted effect of over 35% in size; also: potency is read from the fitted curve at half-maximal effect
In short: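 Cells: HEK293 stably expressing human GnRHR. Steps: overnight (18 h) culture, 1 h calcium dye loading at 37 C, compound addition, kinetic fluorescence read at 480/540 nm. Each compound tested at 15 concentrations in triplicate.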

Gonadotropin-releasing hormone receptor (Homo sapiens), sequence (P30968 whole entry, looked up): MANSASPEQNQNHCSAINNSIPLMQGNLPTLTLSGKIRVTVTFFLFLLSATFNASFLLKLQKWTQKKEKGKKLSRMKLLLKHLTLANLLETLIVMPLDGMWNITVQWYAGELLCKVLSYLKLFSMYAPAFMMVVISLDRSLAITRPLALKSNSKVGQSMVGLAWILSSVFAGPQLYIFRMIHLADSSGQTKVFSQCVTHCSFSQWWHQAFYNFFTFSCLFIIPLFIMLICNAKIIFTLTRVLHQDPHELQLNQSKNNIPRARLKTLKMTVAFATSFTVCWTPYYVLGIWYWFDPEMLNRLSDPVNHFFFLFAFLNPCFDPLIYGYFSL

Row | Compound | Potency
21 | Nc1nc(N)c(N)c(N)n1 | 39.1 µM (active)
22 | CCOP(=S)(NC(C)C)Oc1ccccc1C(=O)OC(C)C (centres undefined) | inactive
23 | COC(=O)C(C)N(C(=O)c1ccco1)c1c(C)cccc1C (centres undefined) | inactive
24 | CCCCCCCc1ccc(O)cc1 | inactive
25 | CCOP(=O)(OCC)Oc1nc(Cl)c(Cl)cc1Cl | inactive
26 | O=c1ssc(Cl)c1Cl | inactive
27 | Nc1ccc(Cl)cc1C(=O)c1ccccc1 | inactive
28 | CCCN(CCC)c1c([N+](=O)[O-])cc(C(F)(F)F)cc1[N+](=O)[O-] | inactive
29 | CNC(=O)N(C)c1nc2ccccc2s1 | inactive
30 | c1ccc2c(c1)cc1ccc3cccc4ccc2c1c34 | inactive
31 | CC(C)(O)c1cnn2c(-c3ccc(F)c(-c4c(F)cccc4C#N)c3)cnc2n1 | 38.9 µM (active)
32 | CCOc1cc(C(C)(C)C)ccc1C1COC(c2c(F)cccc2F)=N1 (centres undefined) | inactive
33 | CC(C)(C)C(O)/C(=C\c1ccc(Cl)cc1Cl)n1cncn1 (centres undefined) | inactive
34 | NC1CCC(CC2CCC(N)CC2)CC1 (centres undefined) | inactive
35 | O=[N+]([O-])c1ccc(Oc2ccc(C(F)(F)F)cc2[N+](=O)[O-])cc1 | inactive
36 | CCCN(CC1CC1)c1c([N+](=O)[O-])cc(C(F)(F)F)cc1[N+](=O)[O-] | inactive
37 | OCC(c1ccc(Cl)cc1)c1ccc(Cl)cc1 | inactive
38 | CC(C)C1CCC(Cc2ccc(Cl)cc2)C1(O)Cn1cncn1 (centres undefined) | inactive
39 | COC(C)(C)CCC[C@H](C)C/C=C/C(C)=C/C(=O)OC(C)C | inactive
40 | CCCSP(=S)(OCC)Oc1ccc(Cl)cc1Cl (centres undefined) | inactive

Row | Compound | Potency
41 | O=C(N[C@H](c1ccccc1)[C@@H]1CN2CCC1CC2)c1c(Cl)ccc(C(F)(F)F)c1Cl | inactive
42 | O=[N+]([O-])c1cc(C(F)(F)F)cc([N+](=O)[O-])c1Cl | inactive
43 | c1cc(OCC2CO2)ccc1Cc1ccc(OCC2CO2)cc1 (centres undefined) | inactive
44 | Cc1cc(C2CC2)nc(Nc2ccccc2)n1 | inactive
45 | NNC(N)=O | inactive
46 | CN1CCc2cc3c(cc2C1O)OCO3 (centres undefined) | inactive
47 | Fc1ccc(Oc2ccnc3cc(Cl)cc(Cl)c23)cc1 | inactive
48 | O=C1C(I)=CC(=C(c2cc(I)c(O)c(I)c2)c2ccccc2C(=O)O)C=C1I | inactive
49 | O=NN1CCNCC1 | inactive
50 | Oc1ccc([C@H]2CNCc3c2ccc(O)c3O)cc1O | inactive
51 | CCC1(CC)C(=O)N=C(O)NC1=O | inactive
52 | CCCCN(CCCC)C(=S)S | inactive
53 | NS(=O)(=O)C(F)(F)C(F)(F)C(F)(F)C(F)(F)C(F)(F)C(F)(F)C(F)(F)C(F)(F)F | inactive
54 | CSC(=O)c1c(C(F)F)nc(C(F)(F)F)c(C(=O)SC)c1CC(C)C | inactive
55 | CCOP(=S)(Oc1ccc([N+](=O)[O-])cc1)c1ccccc1 (centres undefined) | inactive
56 | OC(c1ccc(Cl)cc1)(c1ccc(Cl)cc1)C(Cl)(Cl)Cl | inactive
57 | CC(C)(c1ccccc1)c1ccc(O)cc1 | inactive
58 | O=C1NCN(c2ccccc2)C12CCN(CCCOc1ccc(F)cc1)CC2 | 9.52 µM (active)
59 | Brc1ccc(Oc2ccc(Br)cc2Br)c(Br)c1 | inactive
60 | CCOC(=O)CCN(SN(C)C(=O)Oc1cccc2c1OC(C)(C)C2)C(C)C | inactive

molecular target: KiSS-1 receptor (Homo sapiens) (UniProt Q969F8); assay: Human kisspeptin (KISS1R) small molecule agonists, calcium flux assay in KISS1R-HEK293 cells (AID 1920064; active = well fitted activation curve with a large enough effect in the repeat runs); settings: KISS1R-HEK293, calcium flux fluorescence, agonist; series mostly up to 76.8 µM
In short: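 Cells plated and incubated 18 h; dye added, 1 h at 37 C; compounds in DMSO pinned in; signal read at 480/540 nm every second for 3 min. Each compound tested at 15 concentrations in triplicate.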

KiSS-1 receptor (Homo sapiens), sequence (Q969F8 whole entry, looked up): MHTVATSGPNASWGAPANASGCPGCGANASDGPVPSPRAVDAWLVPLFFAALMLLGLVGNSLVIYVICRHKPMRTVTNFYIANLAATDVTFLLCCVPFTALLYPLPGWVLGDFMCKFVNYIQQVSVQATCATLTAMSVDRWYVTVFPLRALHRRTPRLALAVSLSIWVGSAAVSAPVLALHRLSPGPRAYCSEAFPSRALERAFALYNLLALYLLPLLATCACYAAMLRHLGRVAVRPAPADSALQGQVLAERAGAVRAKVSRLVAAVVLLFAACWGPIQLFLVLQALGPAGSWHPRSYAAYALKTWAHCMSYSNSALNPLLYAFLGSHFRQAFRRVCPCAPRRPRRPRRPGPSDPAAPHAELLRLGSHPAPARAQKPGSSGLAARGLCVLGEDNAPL

Row | Compound | Potency
61 | CCOP(=S)(NC(C)C)Oc1ccccc1C(=O)OC(C)C (centres undefined) | inactive
62 | CCCCCCCc1ccc(O)cc1 | inactive
63 | CCOP(=O)(OCC)Oc1nc(Cl)c(Cl)cc1Cl | inactive
64 | O=c1ssc(Cl)c1Cl | inactive
65 | Nc1ccc(Cl)cc1C(=O)c1ccccc1 | inactive
66 | CNC(=O)N(C)c1nc2ccccc2s1 | inactive
67 | c1ccc2c(c1)cc1ccc3cccc4ccc2c1c34 | inactive
68 | CC(C)(O)c1cnn2c(-c3ccc(F)c(-c4c(F)cccc4C#N)c3)cnc2n1 | inactive
69 | CCOc1cc(C(C)(C)C)ccc1C1COC(c2c(F)cccc2F)=N1 (centres undefined) | inactive
70 | NC1CCC(CC2CCC(N)CC2)CC1 (centres undefined) | inactive
71 | O=[N+]([O-])c1ccc(Oc2ccc(C(F)(F)F)cc2[N+](=O)[O-])cc1 | inactive
72 | CCCN(CC1CC1)c1c([N+](=O)[O-])cc(C(F)(F)F)cc1[N+](=O)[O-] | inactive
73 | OCC(c1ccc(Cl)cc1)c1ccc(Cl)cc1 | inactive
74 | COC(C)(C)CCC[C@H](C)C/C=C/C(C)=C/C(=O)OC(C)C | inactive
75 | O=[N+]([O-])c1cc(C(F)(F)F)cc([N+](=O)[O-])c1Cl | inactive
76 | c1cc(OCC2CO2)ccc1Cc1ccc(OCC2CO2)cc1 (centres undefined) | inactive
77 | Cc1cc(C2CC2)nc(Nc2ccccc2)n1 | inactive
78 | NNC(N)=O | inactive
79 | CN1CCc2cc3c(cc2C1O)OCO3 (centres undefined) | inactive
80 | Fc1ccc(Oc2ccnc3cc(Cl)cc(Cl)c23)cc1 | inactive
81 | O=C1C(I)=CC(=C(c2cc(I)c(O)c(I)c2)c2ccccc2C(=O)O)C=C1I | inactive
82 | O=NN1CCNCC1 | inactive
83 | Oc1ccc([C@H]2CNCc3c2ccc(O)c3O)cc1O | inactive
84 | CCCCN(CCCC)C(=S)S | inactive
85 | NS(=O)(=O)C(F)(F)C(F)(F)C(F)(F)C(F)(F)C(F)(F)C(F)(F)C(F)(F)C(F)(F)F | inactive
86 | CCOP(=S)(Oc1ccc([N+](=O)[O-])cc1)c1ccccc1 (centres undefined) | inactive
87 | CC(C)(c1ccccc1)c1ccc(O)cc1 | inactive
88 | Brc1ccc(Oc2ccc(Br)cc2Br)c(Br)c1 | inactive
89 | CCOC(=O)CCN(SN(C)C(=O)Oc1cccc2c1OC(C)(C)C2)C(C)C | inactive
